# Source: PubChem BioAssay (NCI)
# This is part of a sample that, as a whole, favours compounds with a hit. Of some 83,000 tested, about 20% had one in any assay.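 Note: values are percent growth. 100 is the growth of untreated cells, values between 100 and 0 indicate rising inhibition; between -100 and 0 indicates cell death.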 Activity calls are given as the source filed them. The calls were made as follows: active = growth percent below 10; inactive = the rest.
# Tested on: HOP-92 NSCLC
# Assay: NCI-60 one-dose screen, 48 h (100 = growth as untreated, 0 = no growth, -100 = all killed)
# Settings: 10 µM
row,SMILES,growth
1,O=C(/C=C/c1ccco1)c1nc2ccccc2n1Cc1ccc(Br)cc1,3.99% (active)
2,O=C(/C=C/c1ccco1)c1nc2ccccc2n1Cc1ccc(F)cc1,40.2% (inactive)
3,COc1cc2cc(C(=O)N3C[C@@H](CCl)c4c3cc(OC(=O)N3CCN(C)[C@@H]5CSSC[C@@H]53)c3ccccc43)[nH]c2c(OC)c1OC,-4.54% (active)
4,C#CC[Se]C(=O)c1ccc2n[se]nc2c1,77% (inactive)
5,O=C(/C=C/c1ccc(Cl)cc1Cl)c1nc2ccccc2n1Cc1ccc(F)cc1,36.6% (inactive)
6,O=C(/C=C/c1ccc(Cl)cc1)c1nc2ccccc2n1Cc1ccc(Br)cc1,40.2% (inactive)
7,CCOP(=O)(OCC)C(NC(C)=O)C(=O)SCCN (centres undefined),108% (inactive)
8,COc1cc2cc(C(=O)N3C[C@@H](CCl)c4c3cc(OC(=O)N3CCN(C)[C@@H]5CSSC[C@H]53)c3ccccc43)[nH]c2c(OC)c1OC,-40.2% (active)
9,COc1ccc2cc([C@H](C)C(=O)[Se]CCC#N)ccc2c1,-82.1% (active)
10,CC12OOC(C)(OO1)C2CCC(=O)OCCNc1ccnc2cc(Cl)ccc12 (centres undefined),-27.2% (active)
11,CC(C)N=C([Se])NC(=O)c1cccs1,88.3% (inactive)
12,Cc1ccc2[nH]c(=S)n(-c3ccc(F)cc3)c(=O)c2c1,77.2% (inactive)
13,CCOC(=O)C1=C(Nc2ccccc2)C(=O)OC12C(=O)Nc1ccccc12 (centres undefined),101% (inactive)
14,CC12CCC3(CCC(=O)NCCCNc4ccnc5cc(Cl)ccc45)[C@@](C)(OO[C@]3(C)O1)O2,3.32% (active)
15,CC[C@]12C=CCN3CC[C@@]4(c5ccc(OC)cc5N(C)[C@H]4[C@@](O)(C(=O)OC)[C@@H]1OC(=O)CCCC[P+](C1CCCCC1)(C1CCCCC1)C1CCCCC1)[C@@H]32,-44.5% (active)
16,CC(=O)Oc1ccccc1C(=O)[Se]C(=NC(C)C)NC(C)C,-49.2% (active)
17,COCCOCCOCCOc1ccc(-n2cc(CCCN(CCNc3ccnc4cc(Cl)ccc34)C(=O)CCC(=O)O[C@@H]3O[C@@H]4OC5(C)CC[C@H]6[C@H](C)CC[C@@H]([C@H]3C)[C@@]46OO5)nn2)cc1,19.3% (inactive)
18,C[C@H]1[C@@H](CC(=O)N[C@@H](Cc2coc3ccccc23)B(O)O)O[C@@H]2OC3(C)CC[C@H]4[C@H](C)CC[C@@H]1[C@@]24OO3,-68.6% (active)
19,COP(=O)(CC(F)(F)C(F)(F)F)OC,-29.8% (active)
20,CC12OOC(C)(OO1)C2CCC(=O)NCCNc1ccnc2cc(Cl)ccc12 (centres undefined),111% (inactive)

row,SMILES,growth
1,CC[C@]12C=CCN3CC[C@@]4(c5ccc(OC)cc5N(C)[C@H]4[C@@](O)(C(=O)OC)[C@@H]1OC(=O)CCC[P+](c1ccc(C)cc1)(c1ccc(C)cc1)c1ccc(C)cc1)[C@@H]32,-83.2% (active)
2,CC(C)N=C([Se])NC(=O)c1ccccc1,-34.3% (active)
3,CC[C@]12C=CCN3CC[C@@]4(c5ccc(OC)cc5N(C)[C@H]4[C@@](O)(C(=O)OC)[C@@H]1OC(=O)CCC[P+](C1CCCCC1)(C1CCCCC1)C1CCCCC1)[C@@H]32,-43.8% (active)
4,CC1=C(COCCOC(=O)c2ccc(S(=O)(=O)F)cc2)C2=C(C)C3(CC3)[C@@](C)(O)C(=O)C2=C1,-29.7% (active)
5,CC[C@]12C=CCN3CC[C@@]4(c5ccc(OC)cc5N(C)[C@H]4[C@@](O)(C(=O)OC)[C@@H]1OC(=O)CCCC[P+](c1ccc(OC)cc1)(c1ccc(OC)cc1)c1ccc(OC)cc1)[C@@H]32,-74.5% (active)
6,CC1=C(CCC=NNC(N)=O)C2=C(C)C3(CC3)[C@@](C)(O)C(=O)C2=C1,-11.3% (active)
7,CC[C@@]12CC(C(=O)OC)=C3Nc4cc5c(cc4[C@@]34CCN(C[C@H]3O[C@H]31)[C@@H]24)[C@@H]1[C@H](O5)[C@@H](O)[C@@]2(CC)CC(C(=O)OC)=C3Nc4cc(OC)ccc4[C@@]34CCN1[C@@H]24,21.2% (inactive)
8,CCOP(=O)(CC(F)(F)C(F)(F)F)OCC,-7.91% (active)
9,CC1=C2C(=C[C@@](C)(COP(=O)(Oc3ccccc3)Oc3ccccc3)[C@@H]2O)C(=O)[C@@](C)(O)C12CC2,-44.8% (active)
10,CC(=O)Oc1ccccc1C(=O)NC([Se])=NC1CCCCC1,32% (inactive)
11,C[C@H]1[C@H](OC(=O)CCC(=O)N(CCCc2cn(-c3ccc(CN4CCOCC4)cc3)nn2)CCNc2ccnc3cc(Cl)ccc23)O[C@@H]2OC3(C)CC[C@H]4[C@H](C)CC[C@@H]1[C@@]24OO3,-9.61% (active)
12,O=C(/C=C/c1ccc(Cl)cc1)c1nc2ccccc2n1Cc1ccc(F)cc1,16.7% (inactive)
13,CC1=C(CCC=O)C2=C(C)C3(CC3)[C@@](C)(O)C(=O)C2=C1,-64.3% (active)
14,O=C(NC([Se])=NC1CCCCC1)c1ccc2c(c1)OCO2,118% (inactive)
15,C[C@H]1[C@H](OC(=O)CCC(=O)N(CCCc2cn(-c3ccc(C#N)cc3)nn2)CCNc2ccnc3cc(Cl)ccc23)O[C@@H]2OC3(C)CC[C@H]4[C@H](C)CC[C@@H]1[C@@]24OO3,7.07% (active)
16,C[C@H]1[C@@H](Oc2ccc(-c3cn(-c4ccnc5cc(Cl)ccc45)nn3)cc2)O[C@@H]2OC3(C)CC[C@H]4[C@H](C)CC[C@@H]1[C@@]24OO3,29.4% (inactive)
17,COc1ccc(/C=C/C(=O)c2nc3ccccc3n2Cc2ccc(Br)cc2)cc1,64.2% (inactive)
18,COC(=O)CCn1c(-c2ccc(-n3cc(-c4ccc(O[C@H]5O[C@@H]6OC7(C)CC[C@H]8[C@H](C)CC[C@@H]([C@H]5C)[C@@]68OO7)cc4)nn3)cc2)nc2ccccc21,1.85% (active)
19,C[C@H]1[C@H](OC(=O)CCC(=O)N(CCCc2cn(-c3ccc([N+](=O)[O-])cc3)nn2)CCNc2ccnc3cc(Cl)ccc23)O[C@@H]2OC3(C)CC[C@H]4[C@H](C)CC[C@@H]1[C@@]24OO3,24.9% (inactive)
